Several values for one entry are separate records, joined by “and”; a condition that tells them apart may be missing. Equal values may be shown once. The campaign covered roughly 290,000 compounds. About 27,000 (9.3%) were called active. No stated cut-off is given here; in the data, active means inhibition mostly above about 28% (no sharp cut-off); inactive means mostly below about 43%. The list comes from a sample in which actives are over-represented; it also holds similar structures and randomly drawn compounds.
assay: A qHTS for Small Molecule Inhibitors of Shiga Toxin; details: Vero cells, Shiga toxin protein synthesis inhibition reporter; at 38.7 µM, active compounds read high; further: 0% is about no effect

| SMILES | inhibition |
| --- | --- |
| COc1ccc(-c2nc3c(s2)CCc2onc(-c4ccc(OC)cc4)c2-3)cc1 | -4% (inactive) |
| O=S(=O)(NCCc1ccncc1)c1ccccc1 | -5.04% (inactive) |
| CCS(=O)(=O)N1Cc2ccccc2CC1C(=O)Nc1ccc(OC)cc1OC (configuration not stated) | 24.9% (inactive) |
| CCOCCCNC(=O)c1cc2c(=O)n3ccccc3nc2s1 | 74.5% (active) |
| O=C(COc1ccc([N+](=O)[O-])cc1)Nc1cccc(C(=O)Nc2ccccc2C(=O)O)c1 | -17.8% (inactive) |
| COc1cc(C(=O)N2CCN(C)CC2)cc(OC)c1OC | -8.49% (inactive) |
| CC(=O)N1CC(=O)N(CC(=O)Nc2ccc(Br)cc2)C1=S | -1.67% (inactive) |
| COC(=O)c1cc(C)sc1NC(=O)CC1Nc2ccccc2NC1=O (configuration not stated) | 46.2% (inactive) |
| Cc1ccc(S(=O)(=O)N(Cc2cc3ccccc3[nH]c2=O)CC2CCCO2)cc1 (configuration not stated) | -2.48% (inactive) |
| CCOCCCNC(=O)c1ccc(CS(=O)(=O)c2cccc(C(F)(F)F)c2)o1 | 21.3% (inactive) |
| C/C(=C\C(=O)c1ccccc1)Nc1cccc(O)c1 | 141% (active) |
| Cc1ccc2c(c1)N(CC(=O)NCCCN1CCCCC1)C(=O)c1cccnc1O2 | 2.73% (inactive) |
| CCCCNC(=O)CN1C(=O)NC(Cc2ccccc2)(Cc2ccccc2)C1=O | 2.69% (inactive) |
| NC(=O)CSc1nnc(NC(=O)c2ccc(Br)o2)s1 | 15.2% (inactive) |
| COc1ccc(CCNC(=O)NS(=O)(=O)c2ccc(C)cc2)cc1OC | 4.27% (inactive) |
| COc1ccccc1CNC(=O)C1CCN(S(=O)(=O)c2ccc3c(c2)OCCO3)CC1 | -11.4% (inactive) |
| CN(C)c1nc(-c2cccnc2)nc(-c2ccc(Cl)cc2)c1C#N | -6.6% (inactive) |
| COc1ccc(C(CNC(=O)COc2ccccc2OC)N2CCCCC2)cc1 (configuration not stated) | -20.7% (inactive) |
| O=C(Cn1c(=O)sc2ccccc21)Nc1nc2c(s1)CCCC2 | 22.4% (inactive) |
| COc1ccc(C2CC(=O)NC(=O)C2)cc1 | 1.04% (inactive) |
| CCOc1ccccc1/C=N/Nc1nc2ccccc2o1 | 49% (active) |
| CC(C)=CCCC(C)CN1CCC(n2nccc2NC(=O)c2ccccc2)CC1 (configuration not stated) | -5.43% (inactive) |
| Cc1ccc(C(=O)NC2CCN(C(=O)Nc3ccccc3Cl)CC2)cc1 | -5.62% (inactive) |
| O=C(NCCc1ccccc1)C1CC1 | 8.81% (inactive) |
| O=C(Cc1cccc2ccccc12)NCCC1=CCCCC1 | -13.5% (inactive) |

| SMILES | inhibition |
| --- | --- |
| COc1cccc(/C=N/Nc2cc(C)nc(-c3ccccc3O)n2)c1O | 38.3% (active) |
| Cc1ccccc1Nc1nc(N)nc(CSc2nnc3ccccn23)n1 | 37.1% (inactive) |
| COc1ccc(C(=O)CC(=O)c2ccc(C)cc2)c(O)c1 | 5.12% (inactive) |
| O=S(=O)(c1ccccc1)N(Cc1cccc(F)c1)c1ccccc1 | -4.98% (inactive) |
| Cc1ccc(NC(=O)c2cc3ccccc3o2)cc1 | 118% (active) |
| Cc1ccc(CSc2nnc(-c3cnccn3)n2C)cc1 | 36.7% (inactive) |
| CCCCCC1CC(COc2ccccc2)OC1=O (configuration not stated) | -10.6% (inactive) |
| COc1ccc(N2CCN(C(=O)c3ccccc3NC(=O)C3=C(C)OCCS3)CC2)cc1 | -21.3% (inactive) |
| Cc1cc2ncn(CCCCOc3ccccc3)c2cc1C | -3.93% (inactive) |
| O=C(CN(C(=O)c1nsc(Cl)c1Cl)c1cccc(F)c1)NC1CCCC1 | -1.89% (inactive) |
| CS(=O)(=O)N(CC(=O)N1CCCCCC1)c1cccc(Cl)c1Cl | -8.4% (inactive) |
| COc1ccc(C)cc1Nc1nc(-c2c(C)[nH]c3ccccc23)cs1 | -3.8% (inactive) |
| COc1cc(C(=O)NC2CCN(Cc3ccccc3)CC2)cc(Cl)c1OC(C)C | 2.17% (inactive) |
| O=C(NCc1cccnc1)c1cccc(-c2cc3ccccc3oc2=O)c1 | 13.7% (inactive) |
| CC(NC(=O)c1ccccc1C(=O)O)c1ccc(-n2ccnc2)cc1 (configuration not stated) | 14.3% (inactive) |
| O=C(COc1ccc(S(=O)(=O)N2CCOCC2)cc1Cl)N1CCOCC1 | -5.97% (inactive) |
| FC(F)(F)c1cccc(N/N=C/c2ccccc2)c1 | 33.8% (inactive) |
| Cn1cnnc1SCC(=O)NNC(=O)COc1ccc(Br)cc1 | 1.38% (inactive) |
| Cc1cccc(/C=N/NC(=O)CNc2cccc3ccccc23)n1 | 70.6% (active) |
| CN(C)c1ccnc(Nc2ccc(F)cc2)c1C#N | 7.86% (inactive) |
| O=C(Nc1cccc([N+](=O)[O-])c1)Nc1ccc(Cl)cn1 | 0.898% (inactive) |
| Oc1ccc(N=Cc2sc3ccccc3c2Cl)cc1 | 77.5% (active) |
| Cc1cc(=O)oc2c(C)c(OC(C)C(=O)NC3CCN(Cc4ccccc4)CC3)ccc12 (configuration not stated) | -5.37% (inactive) |
| COc1ccc(Cl)cc1C(=O)NNC(=S)NC1CCCC1 | -7.04% (inactive) |
| CC1C(=O)N(Cc2ccccc2)c2ccccc2N1C(=O)c1ccccc1 (configuration not stated) | 2.9% (inactive) |

| SMILES | inhibition |
| --- | --- |
| O=C(c1ccc2nc(N3CCOCC3)sc2c1)N1CCN(c2ccc(Cl)cc2)CC1 | -6.87% (inactive) |
| COc1ccc(Cl)cc1CSc1ncn[nH]1 | 4.03% (inactive) |
| O=C(NCCO)C(=O)NCC(c1ccc2c(c1)OCO2)N1CCN(c2ccc(F)cc2)CC1 (configuration not stated) | 17.7% (inactive) |
| COc1ccccc1OCCOc1ccc(/C=N/n2cnnc2)cc1 | -21.9% (inactive) |
| Cn1cc(S(=O)(=O)Nc2ccc(Cl)cc2Cl)c(=O)n(C)c1=O | -4.85% (inactive) |
| COc1ccc(CN2CC(C(=O)NC3CCCCC3)CC2=O)cc1 (configuration not stated) | -6.86% (inactive) |
| CC(=O)c1cccc(NC(=S)N2CCCC2)c1 | 12.2% (inactive) |
| Clc1ccccc1CSc1nnc(-c2ccco2)c(-c2ccco2)n1 | -3.95% (inactive) |
| O=C1C2C(c3ccccc3)CC=CC2C(c2ccoc2)N1Cc1ccccc1 (configuration not stated) | -1.21% (inactive) |
| O=C(CSc1ccc(-c2ccccn2)nn1)Nc1ccccc1 | 47% (active) |
| CCC(=O)NC(=Nc1nc2ccccc2s1)NC(=O)CC | 57.8% (active) |
| Cc1ccc(S(=O)(=O)N2CCCC(C(=O)N3CCN(C)CC3)C2)cc1 (configuration not stated) | -6.59% (inactive) |
| C(=N/N1CCN(c2ccccc2)CC1)/c1cccs1 | 94.4% (active) |
| COc1ccc(-c2nn(-c3ccccc3)cc2/C=C2/SC(=S)N(CCCC(=O)O)C2=O)c(C)c1 | -11.2% (inactive) |
| COc1ccc2nc(Nc3nc4cc5c(cc4s3)OCCO5)sc2c1 | 46.4% (active) |
| Cc1ccc(Cn2c(=N)c(S(=O)(=O)c3ccc(C)cc3)cc3c(=O)n4ccccc4nc32)cc1 | -2.01% (inactive) |
| Cc1c(S(=O)(=O)NC(C)c2ccccc2)c(=O)n(C)c(=O)n1C (configuration not stated) | -36.1% (inactive) |
| O=C(NCC1CCCO1)c1cc2c([nH]c3ccccc32)c(-c2ccc(F)cc2)n1 (configuration not stated) | -7.75% (inactive) |
| COc1ccc(S(=O)(=O)N(C)C)cc1NC(=O)CSc1ncccn1 | -6.2% (inactive) |
| NC(=O)C1CC(=O)N(c2ccc(OCC(=O)NCc3ccccc3)cc2)C1 (configuration not stated) | -19.2% (inactive) |
| COc1ccc(N2CCN(S(=O)(=O)c3ccc4c(c3)N(C(C)=O)CCO4)CC2)cc1 | -9.48% (inactive) |
| CCOc1ccc(C2NC(=S)NC3=C2CCc2ccccc23)cc1 (configuration not stated) | 50.5% (active) |
| CC(C)C[C@H]1CN=C(Nc2ccccc2)N1CC1CCCCC1 | 0.785% (inactive) |
| Cc1cs/c(=N\N=C\c2ccc(O)cc2)n1Cc1ccco1 | 0% (active) |
| C=CCOc1cccc(C2NC(=O)c3ccccc3O2)c1 (configuration not stated) | 5.66% (inactive) |

| SMILES | inhibition |
| --- | --- |
| Cc1c(C(=O)Nc2cccc(-c3nnc4n3CCCCC4)c2)oc2ccccc12 | 35% (inactive) |
| CSc1cccc(NC(=O)C2CCCN2S(=O)(=O)c2ccc3c(c2)CCC(=O)N3)c1 (configuration not stated) | 25.9% (active) |
| CCc1ccc(-c2cc(C)no2)cc1S(=O)(=O)NCCc1ccc(S(N)(=O)=O)cc1 | -11% (inactive) |
| Cc1ccccc1NC(=O)C1CCN(C(=O)NC2CCCCC2)CC1 | -5.42% (inactive) |
| O=C(O)Cc1csc(-c2cccc(Oc3ccccc3)c2)n1 | -2.34% (inactive) and 18.5% (inactive) |
| CCOC(=O)c1cccc(NC(=O)CCc2nnc3ccc(N4CCOCC4)nn23)c1 | -1.45% (inactive) |
| CCCOc1ccc(C(=O)NCCc2ccccc2)cc1 | 39.8% (inactive) |
| O=[N+]([O-])c1cccc(Nc2c3ccccc3nc3ccccc23)c1 | -12.3% (inactive) |
| CC(C)(c1ccccc1)c1ccc(OCCN2CCCC2)cc1 | -9.76% (inactive) |
| COc1cc(/C=N/NC(=O)c2cccnc2)ccc1OC(=O)c1cccc(Br)c1 | -22.1% (inactive) |
| O=C(c1cc2ccccc2o1)N1CCN(c2cccc(C(F)(F)F)c2)CC1 | -15.8% (inactive) |
| COc1ccc(NC(=O)CSc2nncc(=O)n2N)cc1OC | -9.85% (inactive) |
| O=C(Nc1ccc2c(c1)CCC2)c1ccc(Br)s1 | 112% (active) |
| CCOC(=O)C1=C(C)NC(=S)NC1c1cccs1 (configuration not stated) | -11.1% (inactive) |
| Cn1c(=O)c2ccccc2n(CC(=O)Nc2ccc3c(c2)OCCO3)c1=O | -7.05% (inactive) |
| COc1ccc(NC(=O)CSc2nc(C)cs2)cc1 | 66.4% (active) |
| O=C(Nc1ccncc1)c1ccc([N+](=O)[O-])cc1Cl | -1.95% (inactive) |
| CC(C)CNC(=O)C(=O)NCC(c1ccc2c(c1)OCO2)N1CCOCC1 (configuration not stated) | -7.49% (inactive) |
| O=C(NNC(=O)c1cc2c(s1)CCCC2)c1ccccc1 | 110% (active) |
| CCN1C(=O)C(CC(=O)Nc2cc(C)ccc2C)SC1=Nc1ccc(S(N)(=O)=O)cc1 (configuration not stated) | 28.8% (inactive) |
| CC(C)C(NC(=O)c1ccc(Cl)cc1)C(=O)O (configuration not stated) | -21.4% (inactive) |
| CC(C)C(=O)Nc1cccc(C(=O)Nc2ccc3c(c2)OCO3)c1 | 143% (active) |

From PubChem BioAssay AID2315 (National Center for Advancing Translational Sciences (NCATS), 2010)
